# The whole screen tested about 69,000 compounds, of which about 1,000 (1.4%) showed an effect of 50% or more. The sample as a whole holds a higher share of strong results than the screen did.
# System: Leishmania donovani
# Experiment: Leishmania intramacrophage assay
# Format: functional, organism-based
# Set-up: scale not given: in the data most compounds retested in dose-response had high values
smiles,measurement,setting,value
CSc1nccc(N2CCC3(CCCN(Cc4ccc(F)cc4)C3)C2)n1 (configuration not stated),Percent Effect,"30.3 µM, […]",14.67%
Cc1cn2c(n1)C(CNCC1=Cc3cc(Cl)ccc3OC1)CCC2 (configuration not stated),Percent Effect,"30.3 µM, […]",69.51%
Cc1cn2c(n1)C(CNCC1=Cc3ccccc3OC1)CCC2 (configuration not stated),Percent Effect,"30.3 µM, […]",8.139%
Cc1cn2c(n1)C(CNCc1ccc(C)s1)CCC2 (configuration not stated),Percent Effect,"30.3 µM, […]",-5.269%
CCc1ocnc1C(=O)N1CCCC(n2nc(C)nc2C)C1 (configuration not stated),Percent Effect,30 µM,15.71%
NC(=O)c1cn[nH]c1C1CCCN1C(=O)COc1ccccc1 (configuration not stated),Percent Effect,"30.3 µM, […]",17.94%
CC(NC(=O)CCCc1nc(C(C)(C)C)no1)c1ccccn1 (configuration not stated),Percent Effect,30 µM,-2.756%
Cc1nc(CN2C(=O)CC[C@@H]3[C@H]2CCN3C2CCOC2)cs1.O=C(O)C(F)(F)F (some centres not stated),Percent Effect,"30.3 µM, […]",-26.48%
COC(=O)C(NC(=O)COC1CCCC1)c1cc(F)ccc1F (configuration not stated),Percent Effect,"30 µM, 30.03 µM",54.06%
COC(=O)C(NC(=O)C1CCCC1)c1cc(F)ccc1F (configuration not stated),Percent Effect,30 µM,13.67%
COC(=O)C(NC(=O)CC(C)C)c1cc(F)ccc1F (configuration not stated),Percent Effect,30 µM,17.07%
O=C1CC2(CCCCN2C(=O)c2ccsc2)CN1CC1CC1 (configuration not stated),Percent Effect,"30 µM, 30.03 µM",15.53%
Cc1cnn(CC(=O)Nc2cc(-n3nnnc3C3CC3)ccc2F)c1,Percent Effect,"30.3 µM, […]",1.472%
Cc1nn(C)c2nc(N3CCCC3c3nccs3)sc12 (configuration not stated),Percent Effect,"30.3 µM, […]",4.253%
Cc1nn(C)c2nc(N3CCCCC3c3ccc(F)cc3)sc12 (configuration not stated),Percent Effect,"30.3 µM, […]",66.72%
Cc1nn(C)c2nc(N3CCCCC3c3nccs3)sc12 (configuration not stated),Percent Effect,"30.3 µM, […]",21.88%
CCC(C)NC(=O)c1cc(Br)c2c(c1)OCCO2 (configuration not stated),Percent Effect,30 µM,30.6%
COCCN1CCc2c(c(COc3cccnc3)nn2C)C1.O=C(O)C(F)(F)F.O=C(O)C(F)(F)F,Percent Effect,"30.3 µM, […]",24.9%
Cn1nc(COc2cccnc2)c2c1CCN(CC1CC1)C2.O=C(O)C(F)(F)F.O=C(O)C(F)(F)F,Percent Effect,"30.3 µM, […]",98.75%
Cn1nc(COc2cccnc2)c2c1CCN(Cc1ccco1)C2.O=C(O)C(F)(F)F.O=C(O)C(F)(F)F,Percent Effect,"30.3 µM, […]",17.65%
NC(=O)c1ccc(N2CCCCC2)c(NC(=O)c2cc(Br)ccc2Cl)c1,Percent Effect,"30.3 µM, […]",19.23%
NC(=O)c1ccc(N2CCCCC2)c(NC(=O)c2cc(F)ccc2F)c1,Percent Effect,"30.3 µM, […]",-1.673%
NC(=O)c1ccc(N2CCCCC2)c(NC(=O)c2cc(Br)ccc2F)c1,Percent Effect,"30 µM, 30.03 µM",59.99%
Cc1nnsc1C(=O)N1CCCC(c2nccn2Cc2cscn2)C1 (configuration not stated),Percent Effect,"30.3 µM, […]",-3.035%
O=C(NC[C@]12COC[C@H]1CN(Cc1cccc(F)c1)C2)c1ccco1,Percent Effect,"30.3 µM, […]",61.24%
Cn1cc(CN2C[C@@H]3COC[C@]3(CNC(=O)c3ccco3)C2)cn1.O=C(O)C(F)(F)F,Percent Effect,"30.3 µM, […]",-2.896%
Cc1ccsc1CN1C[C@@H]2COC[C@]2(CNC(=O)c2ccco2)C1.O=C(O)C(F)(F)F,Percent Effect,"30.3 µM, […]",31.86%
CNC(=O)NCC(CO)Cc1ccccc1OC(F)(F)F (configuration not stated),Percent Effect,"30.3 µM, […]",7.334%
CC(c1cccc(-c2ncc(C#N)c(N)n2)c1)N(C)C (configuration not stated),Percent Effect,"30.3 µM, […]",-18.48%
CC(c1cccc(-c2ncccc2F)c1)N(C)C (configuration not stated),Percent Effect,"30.3 µM, […]",42.01%
CC(c1cccc(-c2ncccc2C#N)c1)N(C)C (configuration not stated),Percent Effect,"30.3 µM, […]",54.7%
Cc1cccc(C(=O)N2C[C@@H]3[C@H](CC(=O)Nc4cccnc4)[C@@H]3C2)n1.O=C(O)C(F)(F)F.O=C(O)C(F)(F)F,Percent Effect,"30.3 µM, […]",3.537%
N#Cc1ccnc(N2CCN(C(=O)c3ccc4c(c3)CCO4)CC2)c1,Percent Effect,"30.3 µM, […]",-46.75%
Cc1ccsc1-c1cccc(-c2ccn(CC3CCNC3)n2)c1 (configuration not stated),Percent Effect,"30.3 µM, […]",82.16%
c1cc(-c2cncnc2)cc(-c2ccn(CC3CCNC3)n2)c1 (configuration not stated),Percent Effect,"30.3 µM, […]",5.053%
Cc1nccc(-c2cccc(-c3ccn(CC4CCNC4)n3)c2)n1 (configuration not stated),Percent Effect,"30.3 µM, […]",-9.02%
Cc1ccc(CN(C)C(=O)NCC(C)(C)CCS(C)(=O)=O)s1,Percent Effect,"30.3 µM, […]",20%
CCCNCc1ccc(OCc2ccc3c(c2)OCCO3)cc1.Cl,Percent Effect,"30.3 µM, […]",67.66%
CCNCc1ccc(OCc2ccc3c(c2)OCCO3)cc1.Cl,Percent Effect,"30.3 µM, […]",21.82%
CNCc1ccc(OCc2ccc3c(c2)OCCO3)cc1.Cl,Percent Effect,"30.3 µM, […]",22.52%
CN1CCC(c2nnc3ccc(C(=O)NC4CCCC4)cn23)C1.O=C(O)C(F)(F)F (configuration not stated),Percent Effect,"30.3 µM, […]",23.32%
Fc1ccc2[nH]c(C3CCCN3CCCn3cccn3)nc2c1 (configuration not stated),Percent Effect,"30.3 µM, […]",2.015%
O=C(CN1CCCC1c1nc2cc(F)ccc2[nH]1)NCc1ccccn1 (configuration not stated),Percent Effect,"30.3 µM, […]",34.7%
Fc1ccc2[nH]c(C3CCCN3CCc3ccccn3)nc2c1 (configuration not stated),Percent Effect,"30 µM, 30.03 µM",50.9%
Cc1ccc(C(=O)N2C[C@@H]3COC[C@]3(COc3cccnc3)C2)cn1,Percent Effect,"30 µM, 30.03 µM",15.47%
CC1CN(CC(=O)Nc2cccnc2)CCN1c1nccs1 (configuration not stated),Percent Effect,"30 µM, 30.03 µM",19.22%
CC1CN(CC(=O)Nc2ccncc2)CCN1c1nccs1 (configuration not stated),Percent Effect,30 µM,51.62%
CC1CN(CC(=O)Nc2nncs2)CCN1c1nccs1 (configuration not stated),Percent Effect,"30 µM, 30.03 µM",5.617%
CN(Cc1csc(-c2cccs2)n1)Cc1ncccc1C(=O)O,Percent Effect,"30.3 µM, […]",21.95%
Cc1nc(CN(C)Cc2csc(-c3cccs3)n2)co1,Percent Effect,"30.3 µM, […]",17.38%
CN(Cc1csc(-c2cccs2)n1)Cc1cccnc1N,Percent Effect,"30.3 µM, […]",54.27%
Cc1cc(C)nc(N2CCC(c3cccc(CCC(=O)O)n3)CC2)n1,Percent Effect,"30.3 µM, […]",-9.293%
COc1ccc(CN2CCc3ncnc(C4CCOC4)c3CC2)cc1.O=C(O)C(F)(F)F (configuration not stated),Percent Effect,"30 µM, 30.03 µM",20.96%
CCOCc1ccccc1NC(=O)NC1CCN(C2CCCC2)C1 (configuration not stated),Percent Effect,"30.3 µM, […]",-2.945%
CN(C)c1ncc(CN2CCOC(C(=O)Nc3ccccc3)C2)cn1 (configuration not stated),Percent Effect,"30 µM, 30.03 µM",-7.564%
Cc1cc(C)c(CNC(=O)N2CCCC2c2cccn2C)c(=O)[nH]1 (configuration not stated),Percent Effect,"30 µM, 30.03 µM",13.7%
CC(CO)NC(=O)c1ccc2[nH]/c(=N\S(C)(=O)=O)sc2c1 (configuration not stated),Percent Effect,"30.3 µM, […]",-35.22%
C[C@@H](CO)NC(=O)c1ccc2nc(NS(C)(=O)=O)sc2c1,Percent Effect,"30.3 µM, […]",55.63%
CSCC[C@@H](CO)NC(=O)c1ccc2nc(NS(C)(=O)=O)sc2c1,Percent Effect,"30.3 µM, […]",-13.25%
CC(C)c1nn(C)c(N(C)C)c1CNC1CCCOc2ccccc21 (configuration not stated),Percent Effect,"30.3 µM, […]",11.28%
Cc1c(C(=O)N2CCC(N3CCCCC3)CC2)n(C)c2ccc(Cl)cc12,Percent Effect,"30.3 µM, […]",83.29%
Cc1c(C(=O)N2CCOCC2)n(C)c2ccc(Cl)cc12.Cl,Percent Effect,"30.3 µM, […]",19.33%
Cc1c(C(=O)N2CCN(C)CC2)n(C)c2ccc(Cl)cc12,Percent Effect,"30.3 µM, […]",11.88%
O=C(c1ccc(-c2ccc(O)nc2)s1)N1CCCCCC1,Percent Effect,"30.3 µM, […]",19.86%
O=S(=O)(c1ccccc1)N1CCC2(CCCN2Cc2ccc(Cl)cc2)C1 (configuration not stated),Percent Effect,"30.3 µM, […]",36.08%
COCCN1CCCCC12CC(=O)N(c1cccc(C#N)c1)C2.O=C(O)C(F)(F)F (configuration not stated),Percent Effect,"30.3 µM, […]",50.28%
COc1cccc(OCC2CCCN(c3cc(C(N)=O)ccn3)C2)c1 (configuration not stated),Percent Effect,"30.3 µM, […]",42.88%
Cc1cnc(C)c(N2CCCC(C/C=C/c3ccccc3)(C(=O)O)C2)n1 (configuration not stated),Percent Effect,"30.3 µM, […]",12.4%
OCc1c(Cl)ncn1-c1ccc(F)cc1,Percent Effect,"30.3 µM, […]",25.45%
Cc1[nH]c2ccc(C#N)cc2c1CCNc1ncnc2c1CCNCC2,Percent Effect,"30.3 µM, […]",16.81%
Cc1ccc(OCC2CCCN(c3cc(C(N)=O)ccn3)C2)cc1 (configuration not stated),Percent Effect,"30.3 µM, […]",60.08%
O=C(C1CCCO1)N1CCc2onc(-c3ccc(Cl)cc3)c2C1 (configuration not stated),Percent Effect,"30.3 µM, […]",-19.46%
CCn1cc(-c2cc(-c3ccn(C)c3)nc(N)c2C#N)cc1C#N,Percent Effect,"30.3 µM, […]",62.07%
CCSCC(C)NCc1ccccc1-n1ccnc1 (configuration not stated),Percent Effect,"30.3 µM, […]",-5.681%
CN(C)CCn1cc(NC(=O)NC(C)(C)c2nccs2)cn1,Percent Effect,"30.3 µM, […]",7.741%
O=C(Nc1cc(C(F)(F)F)c[nH]c1=O)C1CCCO1 (configuration not stated),Percent Effect,"30.3 µM, […]",65.61%
COC(=O)CCCC(=O)N(C)CC1Cc2ccccc2CN1C (configuration not stated),Percent Effect,"30.3 µM, […]",11.82%
CCOc1cc(-c2cc(=O)n3c(n2)CCCCC3)ccc1O,Percent Effect,"30.3 µM, […]",-28.99%
Cc1cc(CC(C)Nc2ncnc3cccc(F)c23)[nH]n1 (configuration not stated),Percent Effect,"30.3 µM, […]",6.483%
O=C(O)c1cnc(OCC2CC2)c(Br)c1,Percent Effect,"30.3 µM, […]",4.629%
CC(NCc1ccc(OCC(N)=O)cc1)c1ccc2c(c1)CCCC2 (configuration not stated),Percent Effect,"30.3 µM, […]",72.53%
CC(C)c1noc(-c2ccc(NCC3CCCOC3)nc2)n1 (configuration not stated),Percent Effect,"30.3 µM, […]",22.02%
COC(=O)CN(C(=O)c1ccco1)c1cccc(F)c1,Percent Effect,"30.3 µM, […]",-4.639%
O=C(c1ccc(=O)[nH]n1)N1CCNCC1c1ccccc1 (configuration not stated),Percent Effect,"30.3 µM, […]",-5.209%
Cl.c1cc(NCc2ccncc2)nc(C2CCCNC2)c1 (configuration not stated),Percent Effect,"30.3 µM, […]",20.7%
Cc1ccc2c(ccn2CCC(=O)NC[C@@H]2CCCN3CCCC[C@H]23)c1,Percent Effect,"30 µM, 30.03 µM",28.72%
CC(Cc1cccnc1)Nc1ncnc2cccc(F)c12 (configuration not stated),Percent Effect,"30.3 µM, […]",5.204%
Cc1[nH]c2c(F)cccc2c1CC(=O)N1CCCC(N)CC1 (configuration not stated),Percent Effect,"30.3 µM, […]",-7.725%
CO[C@@H]1CCN(C(=O)c2cc(C)on2)C[C@@H]1Cc1ccccc1,Percent Effect,"30.3 µM, […]",52.23%
CN1CCCN(C(=O)c2csc(-c3ccc(C(F)(F)F)cc3)n2)CC1,Percent Effect,"30.3 µM, […]",-34.88%
CCc1nc(C2CCCN2CCC(=O)N2CCc3ccccc32)no1 (configuration not stated),Percent Effect,30 µM,-5.363%
Cc1cc(C(=O)Nc2nnn[nH]2)ccc1I,Percent Effect,"30.3 µM, […]",2.496%
O=C(O)C(F)(F)F.O=C(O)C(F)(F)F.O=C(O)C(F)(F)F.c1cncc(COCc2cncc3c2CCN(Cc2ccoc2)C3)c1,Percent Effect,"30.3 µM, […]",3.293%
Cc1cc(C(=O)N2CCc3nc(N4CCCC4)nc(C)c3CC2)c(C)o1,Percent Effect,"30.3 µM, […]",44.41%
Cc1nc(N2CCCC2)nc2c1CCN(C(=O)c1ccoc1C)CC2,Percent Effect,"30.3 µM, […]",54.38%
Cc1nc(N2CCCC2)nc2c1CCN(C(=O)N1CCCC1)CC2,Percent Effect,"30.3 µM, […]",-2.559%
CCn1ccc(C(=O)N2CCCC2(C)c2nc(C)cc(N(C)C)n2)n1 (configuration not stated),Percent Effect,"30.3 µM, […]",26.06%

# From ChEMBL document CHEMBL3988442, “University of Dundee, Small-Polar-MMV Screening Library” (2021)
